Data as given in PubChem BioAssay AID1851 (National Center for Advancing Translational Sciences (NCATS), 2009).
About 5,100 (32%) of roughly 16,000 compounds were called active. Not shown: some 25% with an inconclusive outcome. Calls follow the shape of the dose curve; as a rule, active = well fitted curve in the direction sought with a large enough effect; inconclusive = small, poorly fitted or top-dose-only effect, or effect the other way; inactive = no such curve, though single readings can be large or run the other way. Some of the results follow.

The molecules below were run against Cytochrome P450 3A4 (Homo sapiens) (UniProt P08684) (assay: Cytochrome panel assay with activity outcomes). Details: recombinant CYP, pro-luciferin dealkylation, luminescence, p450-cyp3a4; series mostly up to 57.1 µM; activity, negative = inhibition: at the top concentration.
Chain of Cytochrome P450 3A4 (Homo sapiens) (P08684 whole entry, looked up): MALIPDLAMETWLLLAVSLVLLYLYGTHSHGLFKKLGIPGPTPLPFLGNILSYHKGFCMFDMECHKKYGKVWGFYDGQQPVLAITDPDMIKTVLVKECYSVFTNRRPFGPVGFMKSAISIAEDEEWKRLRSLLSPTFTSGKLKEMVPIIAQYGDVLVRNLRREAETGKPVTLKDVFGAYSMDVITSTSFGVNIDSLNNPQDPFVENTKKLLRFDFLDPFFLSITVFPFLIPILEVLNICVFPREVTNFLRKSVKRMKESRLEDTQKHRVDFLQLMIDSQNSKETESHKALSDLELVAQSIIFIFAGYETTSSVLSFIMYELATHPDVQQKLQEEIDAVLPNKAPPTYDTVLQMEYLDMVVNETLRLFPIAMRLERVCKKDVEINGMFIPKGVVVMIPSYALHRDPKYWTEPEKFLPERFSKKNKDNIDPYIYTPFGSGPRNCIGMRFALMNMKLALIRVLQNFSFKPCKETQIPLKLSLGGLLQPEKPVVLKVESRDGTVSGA
% is scaled to controls: 0 for no effect and ±100 for the full control effect.

AC50, inactive:
CC1=N/C(=C\c2ccc([N+](=O)[O-])cc2)C(=O)N1c1ccc(Cl)cc1

AC50, active:
COc1ccccc1-c1ccc2ncnc(N(C)C)c2c1 5.01 µM, c1ccc(Nc2ncnc3ccc(-c4ccoc4)cc23)cc1 15.8 µM, CN(C)c1ccc(-c2nccc(NCc3ccccc3)n2)cc1 7.94 µM, Cn1c(CC(=O)Nc2ccc(Cl)c(Cl)c2)nnc1SCC(=O)N1CCN(c2ccccc2)CC1 1.58 µM, O=C(NC(NC(=S)Nc1cc(Cl)ccc1Cl)C(Cl)(Cl)Cl)c1ccco1 (stereo not drawn) 6.31 µM, O=C(CN1CCN(S(=O)(=O)c2ccc(F)cc2)CC1)Nc1ccc(Cl)c(C(F)(F)F)c1 5.01 µM, Cc1ccccc1N1CCN(S(=O)(=O)C[C@@]23CC[C@H](C[C@H]2NC(=O)[C@@H](N)CCS(C)(=O)=O)C3(C)C)CC1 3.16 µM, Cc1ccc(S(=O)(=O)c2c(C)nn(C(C)(C)C)c2OC(=O)c2cccs2)cc1 2.24 µM, COC(=O)c1cc(OC)c(OC)cc1NC(=S)N1CCCCC1 3.98 µM, COc1ccc(C(=O)N/N=C/c2cccc3cccnc23)cc1 22.4 µM, CN1CC(c2ccccc2)C2(COc3ccccc3C2=O)C12C(=O)Nc1ccccc12 (stereo not drawn) 3.98 µM, C[C@@H](C(=O)Nc1ccc2ccccc2c1)[C@H]1C[C@]1(C)[C@H](NS(=O)(=O)c1ccc2ccccc2c1)c1ccccc1 7.94 µM, Cc1ccc(-c2nc3c(=O)n(C)c4ccccc4c3o2)cc1 7.08 µM, COc1ccc(CCNC(=O)C2CCN(S(=O)(=O)c3cccc4nsnc34)CC2)cc1OC 3.98 µM, Cc1nc(-c2cccnc2)sc1C(=O)Nc1ccc(Cl)cc1 14.1 µM, CCSC1=C(C#N)C2(CCCCC2)C(C#N)=C(N)N1 8.91 µM, CN(C)c1ncc2nc(CCc3ccccc3)c(=O)n(CCc3ccccc3)c2n1 6.31 µM, COC(=O)[C@@]1(Cc2ccccc2)[C@H]2c3cc(C(=O)N4CCCC4)n(Cc4cccc5ccccc45)c3C[C@H]2CN1C(=O)c1ccccc1 1.58 µM, Cc1ccc(C2C(=O)N(C3CCCC3)CC(=O)N2CC2COc3ccccc3O2)cc1 (stereo not drawn) 3.98 µM

activity, negative = inhibition, inactive:
COC(=O)c1ccc(NC(=S)NC2CCCCC2)cc1 -15.8%, Cc1ccc(C)c(NC(=O)C2C3CCCC2C3c2ccccc2)c1 (stereo not drawn) 17.3%, CC(C)=CC(=O)OCC(=O)Nc1ncc(Cl)c(C)c1Cl -10.4%, CCCCCN1CC(O)=C(c2nc(-c3ccc(Cl)cc3)cs2)C1=N 2.16%, O=C1CCC(c2ccccc2)(c2ccccc2)CC1 10.5% [at 11.4 µM], OC[C@@H]1O[C@H](O)[C@@H](Cl)[C@H](O)[C@@H]1O 0.669%, O=C(O)[C@@H]1CCCN1 -4.77% [at 11.4 µM], S=C(Nc1ccccc1)N1CCCCC1 -4.5%, COc1ccc(C(=O)Nc2ccc3c(c2)nc(CN2CCN(C(C)=O)CC2)n3C)cc1 -0.562% [at 2.29 µM], O=S(=O)(O)c1ccc2cc(N=Nc3cc(S(=O)(=O)O)c4cccnc4c3O)ccc2c1 -6.99% [at 11.4 µM], Brc1ccc(-c2nnc(-c3ccccc3)c(N3CCSCC3)n2)cc1 -22.4%, CC1CCN(C(NC(=O)c2ccco2)C(=O)c2ccccc2)CC1 (stereo not drawn) -24.8%, O=C(O)CN(CCN(CC(=O)O)CC(=O)O)CC(=O)O.[Mn] 1.35% [at 11.4 µM], Fc1cccc(F)c1C(Nc1nncs1)Nc1nncs1 -16.1% [at 11.4 µM], COc1ccc2c(c1[N+](=O)[O-])CCC/C2=N/OC(=O)c1cccc2ccccc12 0.913% [at 2.29 µM], Cc1ccc(C(=O)N/N=C/c2cc(C)n(-c3ccc(Br)cc3)c2C)cc1[N+](=O)[O-] 23.5%, Cc1ccc(CNC(=O)C2CC(c3ccccc3[N+](=O)[O-])=NO2)o1 (stereo not drawn) -23.2%, C=CCOc1c2ccc(C(=O)NC3CCCc4ccccc43)cc2nn1C (stereo not drawn) 3.25% [at 2.29 µM], Nc1nc(-c2cccnc2)cc(-c2cc(-c3cccnc3)nc(N)n2)n1 -3.62% [at 11.4 µM], CC(=O)Nc1ccc2nc(C3CCCCC3)[nH]c2c1 -26.6%, O=C(O)c1cccc2cccc(-c3cccc4cccc(C(=O)O)c34)c12 -5.55% [at 11.4 µM], COc1ccc2c(c1)OC1=C(C(=O)CCC1)C2C1=C(O)CCCC1=O (stereo not drawn) -28%, Cc1cccn2c(=O)c(C=NCc3ccco3)c(Nc3ccc(SC(F)F)cc3)nc12 -42.2%, Cc1cc(OC(=O)c2cc(F)c(F)cc2Cl)nc(C)n1 3.45%, CCCCN(CC)S(=O)(=O)c1ccc(C(=O)Nc2nnc(CSC)o2)cc1 2.56% [at 11.4 µM], Cc1noc(COc2ccc(OCc3nc(C)no3)cc2)n1 -5.47%, O=C(N/N=C/C=C/c1ccc([N+](=O)[O-])cc1)c1cccs1 -1.51%, CCCN=C(N)NCCC[C@H](N)C(=O)O -7.85%
